Rows were chosen to be rich in hits. Some 0.79% of all compounds tested hit in one or more screens of this group.
hiPSC survival: enhancers of single-cell hiPSC survival, primary screen, ATPlite luminescence | 100% = ROCK inhibitor wells, 0% = DMSO | survival enhancement, % at 20 µM | 360,000 tested, 0.044% active | AID 602274, 2012; in the data active means survival enhancement above about 18%;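 further: cells exposed to compounds for 16 hours before the ATP read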
DAGLB inh: DAGLB lipase inhibitors, primary screen, biochemical, fluorescence, HTS | Diacylglycerol lipase-beta (Homo sapiens), Q8NCG7 | HEK293T DAGLB membrane lysate, EnzChek fluorogenic substrate | inhibition, % at 5.17 µM | 340,000 tested, 0.059% active | AID 504411, 2011; in the data active means inhibition above about 34%;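 further: 0% = enzyme with vehicle and 100% = wells lacking enzyme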
LANA-H2B inh: blockers of LANA interaction with H2A/H2B – biochemical, FP readout, HTS, primary screen; Protein LANA1 (Human herpesvirus 8 type P (isolate GK18)), Q9QR71; cell-free LANA-H2A/H2B peptide, fluorescence polarization; inhibition, % (concentration not given with the values); 320,000 tested, 0.6% active; in the data active means inhibition mostly above about 10%, no sharp cut-off; inactive means mostly below about 6.7%
HDAC3 inhib: HDAC3 deacetylase inhibitors, primary screen, biochemical, fluorescence, cell-free homogeneous; Histone deacetylase 3 (Homo sapiens), O15379; recombinant HDAC3, fluorogenic peptide/trypsin coupled; inhibition, % at 8.3 µM; 320,000 tested, 0.15% active; in the data active means inhibition above about 26%, passing the limit was not always enough
DAGLB confirm: DAGLB lipase inhibitors, retest, confirmation, biochemical, fluorescence, HEK293T membranes; 190 tested, 73% active; HEK293T DAGLB membrane lysate, EnzChek fluorogenic substrate; inhibition, % at 5.17 µM; shares compounds with DAGLB inh;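 active means mean inhibition over triplicate wells above a set limit taken from the primary lipase screen, cut at about 34% in these data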;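 further: 0% = DAGLB with DMSO and 100% = wells lacking DAGLB enzyme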
* = called active by the depositor; x = not tested or not shown.

SMILES	hiPSC survival	DAGLB inh	LANA-H2B inh	HDAC3 inhib	DAGLB confirm
CC(C)NC(=O)c1ccc(N(Cc2ccc(Cl)cc2)S(C)(=O)=O)cc1	0	3	1	-6	x
O=[N+]([O-])c1cccc(Cn2cnc3c(=S)nc[nH]c32)c1	-2	-1	x	x	x
COC(=O)C1=C(C(=O)OC)SC(=C2C(=S)C(C)(C)N(C(=O)C3CC3)c3ccccc32)S1	1	41*	11	5	47*
Cc1nc(SCC(=O)N2CCNC2=O)c2ccccc2n1	-4	-1	21*	3	x
COc1cc(/C=N/NC(N)=O)c(Br)cc1OCC(=O)Nc1ccccc1C	2	-1	6	-3	x
COCCn1c(SC(C)C(=O)NCC2CCCO2)nc2sc3c(c2c1=O)CCC3 (stereo unspecified)	0	-1	-6	3	x
CCN1CCN(c2ncnc3sc(C)c(-c4ccccc4)c23)CC1	1	-1	2	-6	x
Cc1ccccc1-n1c(SCC(=O)NC2CCS(=O)(=O)C2)nc2ccccc2c1=O (stereo unspecified)	0	4	x	x	x
COc1ccc(CONS(=O)(=O)c2ccc(NC(C)=O)cc2)cc1Cl	1	-1	0	-1	x
CN(C)C(CNC(=O)c1ccc(-c2ccccc2)cc1)c1ccccc1 (stereo unspecified)	0	0	-2	-4	x
COc1cc([C@H]2c3[nH]c4ccccc4c3C[C@H]3C(=O)N4[C@@H](c5cc(OC)c(OC)c(OC)c5)c5[nH]c6ccccc6c5C[C@H]4C(=O)N23)cc(OC)c1OC	-2	35*	0	-24	43*
CN(C)c1ccc(N=Nc2nc3ccccc3n2C)cc1	-1	36*	-3	8	59*
O=C(c1ccc(-c2cccc(C(F)(F)F)c2)o1)N1CCCC(C(F)(F)F)C1 (stereo unspecified)	0	-12	-2	30*	x
COc1cc(N2CCCC2)c(OC)cc1/C=C(/C#N)c1ccc(Br)cc1	3	-3	-2	2	x
CC(=O)Oc1cc2c3c(c1)/C(=C1/SC(=S)NC1=O)C(=O)N3C(C)(C)C=C2C	0	50*	-4	12	59*
CC(C)(C)c1ccc(S(=O)(=O)/N=C2\C=C(NS(=O)(=O)c3ccccc3)C(=O)c3ccccc32)cc1	0	39*	-10	8	64*
O=C(O)c1[nH]c2ccccc2c1C(c1cc(Cl)cc([N+](=O)[O-])c1O)c1c(C(=O)O)[nH]c2ccccc12	0	37*	4	11	32

Screening data (PubChem BioAssay)
